Only some compounds are listed: those with a hit (about 2.9% of all), similar ones and a draw of the others.
A549 tox-1 = Nrf2 qHTS screen for inhibitors: counterscreen for cytotoxicity; 0.16% of 390,000 active; Potency, µM (series often up to 46 µM), usual class: inhibitors; A549 ARE-Fluc cells, CellTiter-Fluor viability, 18-24 h
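A549 ARE_Fluc cells in 5% FBS OPTI-MEM were exposed to compounds in concentration-response for 18-24 h at 37 deg C. Viability was read by CellTiter-Fluor fluorescence (Ex 405/Em 525) after 30 min, before the luciferase read.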
ATXN2 expr inh = Primary qHTS for Inhibitors of ATXN expression; AID 1745845, 2022; HEK-293 ATXN2-luciferase reporter, luminescence, 24 h; Potency, µM (doses to about 57 µM), actives largely listed as inhibitors; 0.72% of 360,000 active; also: nearly all actives have a fitted effect of over 55% in size
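qHTS (up to 57 uM final) was run with 24 h compound exposure of reporter cells at 37 °C. Each well was multiplexed: SteadyGlo luminescence measured ATXN2-luciferase expression after a fluorogenic Gly-Phe-AFC viability readout (25 uM final).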
Nrf2 activator = qHTS of Nrf2 Activators. Potency, µM (top dose mostly 46.1 µM), hits mostly activators. 0.31% of 410,000 active. AREc32 ARE-luciferase reporter (MCF7-derived line), luminescence, 24 h; also: nearly all actives have a fitted effect of over 65% in size
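Each well held 1000 AREc32 cells, which were incubated with compound for 24 hr at 37 deg C after overnight attachment, and ARE reporter activity was quantified by firefly luciferase luminescence.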
Nrf2 block = Nrf2 qHTS screen for inhibitors. AID 504444, 2011. Potency, µM (doses to about 46 µM), actives largely listed as inhibitors. A549 ARE-Fluc reporter, luciferase luminescence, 18-24 h. 2.1% of 360,000 active; also: nearly all actives have a fitted effect of over 60% in size
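A549 ARE_Fluc cells, 5000/well, 5% FBS OPTI-MEM; compounds in dose-response, 18-24 h at 37 °C/5% CO2; CellTiter-Fluor viability read (Ex 405/Em 525), then BugLite luciferase luminescence = Nrf2 activity.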
S2 tox = Viability Counterscreen for Primary qHTS for Inhibitors of ATXN expression | AID 651635, 2014 | 0.49% of 400,000 active | Potency, µM (titrated, usually from 56.7 µM), actives largely listed as cytotoxic | S2 cells (HEK-293 line with an ATXN2-luciferase reporter) viability, CellTiter-Fluor protease fluorescence, 24 h; also: nearly all actives have a fitted effect of over 40% in size
FLuc counter 3 = Nrf2 qHTS screen for inhibitors: Purified Fluc Biochemical Counterscreen for Hit Validation. purified firefly luciferase, luminescence inhibition. AID 720522, 2013. Potency, µM (top dose mostly 57.5 µM), usual class: inhibitors. 4% of 1,400 active. shares compounds with Nrf2 block; also: nearly all actives have a fitted effect of over 65% in size
Target sequence (P08659 whole entry, looked up): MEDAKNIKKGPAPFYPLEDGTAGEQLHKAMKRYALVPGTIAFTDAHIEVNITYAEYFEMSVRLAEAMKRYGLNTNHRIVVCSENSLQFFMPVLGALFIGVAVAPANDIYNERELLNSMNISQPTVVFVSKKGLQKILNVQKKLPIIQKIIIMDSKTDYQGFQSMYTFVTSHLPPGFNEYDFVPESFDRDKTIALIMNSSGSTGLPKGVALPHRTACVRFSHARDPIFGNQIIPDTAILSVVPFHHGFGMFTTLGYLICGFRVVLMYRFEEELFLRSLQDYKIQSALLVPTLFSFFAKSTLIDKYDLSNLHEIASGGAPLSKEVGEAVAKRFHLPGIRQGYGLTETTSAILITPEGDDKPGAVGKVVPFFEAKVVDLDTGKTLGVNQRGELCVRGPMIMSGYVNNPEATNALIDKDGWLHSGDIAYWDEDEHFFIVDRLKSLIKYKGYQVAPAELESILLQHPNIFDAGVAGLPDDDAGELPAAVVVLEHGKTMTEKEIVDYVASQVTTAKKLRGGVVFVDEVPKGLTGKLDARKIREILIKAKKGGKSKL
A549 tox-2 = Nrf2 qHTS screen for inhibitors: A549 ARE-Fluc Cytotoxicity Counterscreen for Hit Validation | shares compounds with Nrf2 block | A549 ARE-Fluc cells, cytotoxicity counterscreen | Potency, µM (highest dose often 46.1 µM), most hits filed as inhibitors | 2% of 1,400 active;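 also: cells exposed to compounds for 18 to 24 hours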
Nrf2 ARE inh = Nrf2 qHTS screen for inhibitors: Nrf2 A549 ARE-Fluc Confirmation Assay for Hit Validation | shares compounds with Nrf2 block | A549 ARE-firefly luciferase reporter, luminescence | Potency, µM (series often up to 46.1 µM), usual class: inhibitors | 74% of 1,400 active; also: nearly all actives have a fitted effect of over 65% in size
Numbers stand for hits; – = inactive; ? = inconclusive; · = not tested or not shown; [ ] = dose if it differs, or a comment. Calls follow the shape of the dose curve; as a rule, active = well fitted curve in the direction sought with a large enough effect; inconclusive = small, poorly fitted or top-dose-only effect, or another doubt; inactive = no such curve, though single readings can be large; an effect the other way counts as inactive or inconclusive.

SMILES	A549 tox-1	ATXN2 expr inh	Nrf2 activator	Nrf2 block	S2 tox	FLuc counter 3	A549 tox-2	Nrf2 ARE inh
CCOc1ccc(CN2CCOc3ccc(C(O)c4cccnc4)cc3C2)cc1 (stereo unspecified)	·	·	·	·	–	·	·	·
CCn1c(N)nc2c1c(=O)n(C)c(=O)n2C	–	–	–	–	–	·	·	·
c1ccc(-c2nnc(-c3ccccn3)nc2NC2CCCCC2)cc1	?	?	–	1.8µM	–	–	?	4.1µM
Cn1cccc1C(=O)NC(=O)COC(=O)CNC(=O)c1ccc(Cl)cc1Cl	–	–[11.3 µM]	–	2.6µM	–	?	–	7.3µM
Cc1sc(NC(=O)Cc2ccc3c(c2)OCO3)nc1-c1ccc2c(c1)CCN2C(=O)c1ccc(F)cc1	–	–	–	5.2µM	?	–	–	2.6µM
Cc1oc(-c2ccc(Cl)cc2)nc1CS(=O)CC(=O)NCCCN1CCN(Cc2ccccc2)CC1 (stereo unspecified)	–	?	–	5.8µM	?	–	–	12µM
O=C(Nc1ccccc1)c1ccc(CN2CCc3ccccc3C2)cc1	–	–	–	–	–	·	·	·
Cc1cc(F)ccc1S(=O)(=O)Nc1ccccc1C(=O)Nc1ccccc1-c1nc2ccccc2[nH]1	23µM	?	–	4.1µM	·	–	?	16µM
O=C(NC1CCCCCC1)c1ccc2c(c1)sc1nc(-c3ccccc3)cn12	–	·	–	–	·	·	·	·
Cc1c(C(=O)N(C)CC2CCCN(C)C2)cnn1-c1nccc(-c2ccco2)n1 (stereo unspecified)	·	·	·	·	–	·	·	·
COc1ccc2c(c1)CCc1cnc(-n3ncc(C(=O)N(C)CCc4ccccn4)c3C)nc1-2	·	·	·	·	–	·	·	·
Cc1cc(C(=O)O)ccc1-n1c(C)cc(/C=C(/C#N)C(=O)Nc2ccccc2)c1C	–	–[11.3 µM]	–	5.8µM	–	–	–	?
COc1cccc(OCCn2c(-c3ccc(Cl)cc3)nc3ccccc3c2=O)c1	–	–	–	–	–	·	·	·
CC(=O)OCC(=O)[C@@]1(O)CC[C@H]2[C@@H]3C[C@H](C)C4=CC(=O)C=C[C@]4(C)[C@H]3[C@@H](O)C[C@@]21C	–	–	–	0.052µM	–	–	–	0.052µM
c1coc(-c2ccccc2CN2CCOc3ccc(CN4CCOCC4)cc3C2)c1	·	·	·	·	–	·	·	·
Cc1cc(C)n(S(=O)(=O)/C=C/c2ccccc2)n1	?	–	3.2µM	9.2µM	–	–	–	–
CC1CCN(c2ncnc3c2c(-c2ccccc2)cn3-c2ccc(Br)cc2)CC1	–	·	–	·	·	·	·	·
Cc1ccc(C(=O)N2CCN(c3ccc(NC(=O)c4ccc5c(c4)OCCO5)cc3)CC2)cc1	–	?	–	7.3µM	–	–	–	?
CCOC(=O)CSc1cccc2cccnc12	–	20µM	?	·	?	·	·	·
Cc1cc2ccccc2c[n+]1C1CCCCC1	·	·	·	·	·	–	–	1.3µM
O=S(=O)(NCc1ccncc1)c1ccc(Br)s1	–	–	–	1.5µM	–	–	–	1.5µM
CCC(c1nnnn1Cc1ccccc1)N(Cc1ccccc1)Cc1cc2cc(C)ccc2[nH]c1=O (stereo unspecified)	?	·	·	4.1µM	·	–	–	?
CCOc1cc(/C=C2\CN(C)C/C(=C\c3ccc(O)c(OCC)c3)C2=O)ccc1O	13µM	3.2µM	?	21µM	·	·	·	·
COc1ccc(NS(=O)(=O)c2ccc(N3CCCC3=O)cc2)cn1	–	?	–	?	–	·	·	·
Cc1ccc(N2CC(NC(=O)c3cccc(Cl)c3)CC2=O)cc1C (stereo unspecified)	–	·	–	·	·	·	·	·
SMILES	A549 tox-1	ATXN2 expr inh	Nrf2 activator	Nrf2 block	S2 tox	FLuc counter 3	A549 tox-2	Nrf2 ARE inh
COc1ccc(S(=O)(=O)NCc2cccnc2)cc1Br	–	·	–	7.3µM	?	–	–	?
CCOc1ccc(S(=O)(=O)N(C(C)=O)c2ccc3oc(C)c(C(=O)OC)c3c2)cc1	–	·	–	2.1µM	·	–	–	23µM
Cc1c(C(=O)N2CC3CCC2C3)sc2ncnc(NCc3ccco3)c12 (stereo unspecified)	·	·	·	·	–	·	·	·
COc1ccc(CNC(=O)c2cnn(-c3ncc4c(n3)-c3ccccc3CC4)c2C)cc1OC	·	·	·	·	–	·	·	·
Clc1cccc(Nc2ncnc3ccc(Br)cc23)c1	–	–	?	?	–	·	·	·
CC(NNC(=S)N1CCN(c2ccccn2)CC1)c1nccc2ccccc12 (stereo unspecified)	?	?	–	5.8µM	11µM	–	?	?
O=C(COc1ccc2c(-c3ccccc3)cc(=O)oc2c1)Nc1cccnc1	–	–	–	2.3µM	–	–	–	1.8µM
CCOc1ccc2[nH]c3c(NCCCOC)ncnc3c2c1	–	–	–	–	–	·	·	·
COc1cc(Cl)c(NS(=O)(=O)c2ccc3[nH]c(=O)ccc3c2)c(OC)c1	–	–	–	·	–	·	·	·
CCOCc1cc(CN2CCN(c3cccc(Cl)c3)CC2)c(O)c2ncccc12	–	·	–	?	·	·	·	·
CCOC(=O)c1ccc(N2C(=O)c3[nH]nc(-c4ccc(OCC)cc4)c3C2c2ccc(OC)cc2OC)cc1 (stereo unspecified)	–	–	–	–	–	·	·	·
O=C(CSc1nc2ccccc2n1Cc1ccccc1Cl)NCc1ccccc1	–	?	–	·	?	·	·	·
CC(C)CN(C(=O)CN(C)S(=O)(=O)c1ccc(Cl)cc1)C1CCS(=O)(=O)C1 (stereo unspecified)	–	–	–	–	–	·	·	·
Cc1c(C(=O)NCCCN2CCCC2=O)cnn1-c1ncc2c(n1)-c1ccccc1CC2	·	·	·	·	–	·	·	·
COc1ccc(-c2nc(CSCC(=O)N3CCN(c4ccccc4)CC3)c(C)o2)cc1	?	?	–	2.6µM	?	–	–	?
O=C(CCN1CCC(c2ccccc2)C1)c1ccc2c(c1)OCCO2 (stereo unspecified)	–	–	8.9µM	–	–	·	·	·
COc1ccc(OC)c(NC(=O)CSC2=Nc3ccccc3C3=NC(CC(=O)NCc4ccc5c(c4)OCO5)C(=O)N23)c1 (stereo unspecified)	–	–	–	·	–	·	·	·
COc1ccc([C@@H]2C(C#N)=C(N)S[C@@H](c3ccccc3)[C@@H]2[N+](=O)[O-])cc1	–	–	–	21µM	–	·	·	·
CCOC(=O)N1CCc2c(sc(NC(=O)c3ccc(S(=O)(=O)N4CCCC4)cc3)c2C#N)C1	–	–	–	7.3µM	?	–	–	7.3µM
CC1CCN(S(=O)(=O)c2ccc3nc(NCc4ccccc4)ccc3c2)CC1	–	–	–	16.4µM	?	·	·	·
Cc1csc(SCC(=O)Nc2nc3ccccc3s2)n1	–	–	–	?	–	·	·	·

High-throughput results (PubChem BioAssay)
